Reference: PubChem BioAssay (NCI)
About 79,000 compounds went through this panel and 15% of them were active in at least one assay; those are over-represented in the sample as a whole. A number with no mark means an inactive call. Active and inactive are the calls of the source. No stated cut-off is given here; in the data, active means growth inhibition above about 70%; inactive means the rest.

Experiments:
[1] = NCI Yeast Anticancer Drug Screen. Data for the rad50 strain (AID 155);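 further: 0% = growth of vehicle-only cultures of the same strain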; details: S. cerevisiae rad50 strain growth inhibition; at 50.0 µM; active compounds read high
Procedure, shortened: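 Genetically altered yeast (DNA repair pathway); compound treatment; growth inhibition vs vehicle ctrl.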

[2] = NCI Yeast Anticancer Drug Screen. Data for the mec2-1 strain (AID 157); details: S. cerevisiae mec2-1 strain, at 50.0 µM, active compounds read high
Procedure, shortened: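 Compounds were applied to mec2-1 yeast cells. Their growth was then compared with that of vehicle-treated cultures to give growth inhibition.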

[3] = NCI Yeast Anticancer Drug Screen. Data for the sgs1 mgt1 strain (AID 161);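 further: 0% = growth of cultures given vehicle only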; details: S. cerevisiae sgs1 mgt1 strain, at 50.0 µM, active compounds read high
Procedure, shortened: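 Percent growth inhibition was derived by comparing compound-exposed mutant yeast with vehicle-exposed cultures. The strain carries alterations in DNA damage repair.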

[4] = NCI Yeast Anticancer Drug Screen. Data for the cln2 rad14 strain (AID 165);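 further: 0% = growth equal to vehicle treated cultures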; details: S. cerevisiae cln2 rad14 strain, at 50.0 µM, active compounds read high
Procedure, shortened: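 Strain: cln2 rad14 yeast, altered in cell cycle control and DNA damage repair. Read-out: growth inhibition vs vehicle.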

[5] = NCI Yeast Anticancer Drug Screen. Data for the bub3 strain (AID 167); details: S. cerevisiae bub3 mutant strain, at 50.0 µM, active compounds read high
Procedure, shortened: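 Yeast carrying a defined mutation is treated with each compound, and growth is compared with that of vehicle-exposed cells to give inhibition.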

[6] = NCI Yeast Anticancer Drug Screen. Data for the mlh1 rad18 strain (AID 175); details: S. cerevisiae mlh1 rad18 strain growth inhibition; at 50.0 µM; active compounds read high
Procedure, shortened: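 A repair-deficient yeast strain is exposed to test compound, and growth is scored relative to vehicle-treated controls.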

| Compound | growth inhibition [1] | growth inhibition [2] | growth inhibition [3] | growth inhibition [4] | growth inhibition [5] | growth inhibition [6] |
| --- | --- | --- | --- | --- | --- | --- |
| COC(=O)C1C2CC3C1C3C2C(=O)OC (configuration not stated) | -14.2% | -8.2% | -4.45% | 19.6% | -14.6% | -18.6% |
| C=C(C)CC(O)CCCCC (configuration not stated) | 15.1% | -5.85% | 19.7% | -33.9% | 17.3% | -13.3% |
| Cc1cc(=O)oc2cc(OC(=O)Nc3ccc(F)c([N+](=O)[O-])c3)ccc12 | 7.85% | 45.2% | 27.1% | -11.8% | 53.9% | 12.5% |
| Cc1ccc(S(=O)(=O)/C=C\S(=O)(=O)c2ccc(C)cc2)cc1 | -7.35% | -3.15% | 5.15% | -28.4% | 3.15% | 2.7% |
| CN=C(NC(=S)N(C)C)N(C)C | -4.3% | -6.85% | -9.4% | -7.85% | -14.1% | 2.75% |
| C[Si](C)(C)O/C=C1/CCOC1=O | 46.9% | 45.7% | -13.9% | -6.5% | -39.8% | -45% |
| FCCCCSc1ncnc2nc[nH]c12 | -25.3% | -15.2% | -24.7% | -33.4% | -11.5% | -17.2% |
| CCOc1ccc(C(C)(C)c2cc3c(cc2OC)OCO3)cc1 | -16.2% | -27.8% | -39.9% | -24.8% | -21.9% | -6.45% |
| C=CCSc1nc2c(=O)[nH]cnc2n1C1OC(CO)C(O)C1O (configuration not stated) | -7.35% | 4% | -3.1% | -0.35% | -8.1% | -12.7% |
| CCOC(=O)Nc1ccc(C2SCCN2C(=O)Nc2ccc(Cl)cc2)cc1 (configuration not stated) | -9.5% | -14.3% | -9.45% | -5.65% | -7.7% | -11.3% |
| OC1CN(c2ccccc2)CC(O)CN(c2ccccc2)C1 (configuration not stated) | -8.1% | 2.35% | 7.3% | -11.8% | -16.1% | 6.2% |
| C/C=C(\C)C(=O)OC1CC(C)(O)C(=O)C(OC(=O)/C(C)=C/C)C2(C)CCC(O)(C(C)C)C12 (configuration not stated) | -27.2% | -30.1% | -34.7% | -16.8% | -15% | -24.8% |
| Brc1c2ccccc2cc2ccccc12 | 22% | 29.8% | 25% | -8.8% | 63.4% | 42.6% |
| COC1(C)C=NCC(C)(C)NC(=O)C(C)(OC)C=NCC(C)(C)NC1=O (configuration not stated) | -12.4% | -27.6% | -29.4% | -16.4% | -21.6% | -26.5% |
| C#CCSC(=N)N | 5.4% | -6.9% | 8.9% | 5.2% | 8.8% | 5.75% |
| Nc1nc(N)nc(CNc2c(Br)cc(Br)cc2Br)n1 | 12% | 24.6% | 16.5% | -9.25% | -10.2% | 4.95% |
| Cc1cccc(-n2cnc3c(N(CCO)CCO)ncnc32)c1 | 6.55% | 2.6% | -10.1% | -4.5% | 2.25% | -4.3% |
| COC(=O)/C(=N\N)C(C(=O)C(=O)Nc1cc(Cl)ccc1Cl)c1nc2ccc([N+](=O)[O-])cc2[nH]c1=O (configuration not stated) | 13.1% | 6.6% | -6.15% | -20.2% | 25.9% | 12.7% |
| COC(=O)C(C(=O)C(=O)Nc1ccc(C)cc1)c1nc2ccc([N+](=O)[O-])cc2[nH]c1=O (configuration not stated) | 16.9% | 15.2% | 0.8% | -3.95% | 22.2% | 4.6% |
| O=C(NCCCCCCNC(=O)N1CCCCC1)c1cccnc1 | -7.8% | -21.3% | -3.65% | -27.2% | 13.3% | -33.6% |
| COc1c(N)c(C)nc(Cl)c1C#N | -10.1% | 2.95% | -2.7% | -1.05% | -0.75% | 8.9% |

| Compound | growth inhibition [1] | growth inhibition [2] | growth inhibition [3] | growth inhibition [4] | growth inhibition [5] | growth inhibition [6] |
| --- | --- | --- | --- | --- | --- | --- |
| COc1ccc(-c2oc3cc(OC)c(OC)c(O)c3c(=O)c2OC)cc1 | 7.45% | 0.25% | 3.05% | 9.05% | 13.8% | -56.5% |
| Nc1nc2c(ncn2Cc2ccc(Cl)c(Cl)c2)c(=O)[nH]1 | -5.1% | -7.4% | -1.65% | -10.1% | -0.5% | 2.55% |
| CSc1nc2ccc(NCn3c(=O)sc4cc(Br)ccc43)cc2s1 | 1% | 38.9% | 4.6% | 30.9% | 65.5% | 42% |
| CC(=O)Cc1ccco1 | 14.5% | -3.35% | -8.8% | 22.5% | -2.2% | -10.7% |
| CC12C=CC(=O)C=C1CCC1C3CC(F)C(O)(C(=O)CO)C3(C)CC(O)C12F (configuration not stated) | -6.35% | 2.25% | 3.25% | 25.2% | 14.8% | 3.3% |
| CN(C)/N=N/c1nc2c(c(=O)n(C)c(=O)n2C)n1C | -2.25% | 20.2% | -8.8% | 5.05% | -5.4% | 15.7% |
| O=Nc1ccc(O)cc1O | 16.9% | 2.5% | 1.15% | -38.6% | 33.3% | 19.1% |
| CC(C)(CN)C(=O)O | -3.2% | -6.95% | -11.6% | -17.1% | -0.3% | 9.75% |
| Brc1nccs1 | -21.9% | -21.4% | -13.2% | -11.1% | -9.05% | -27.1% |
| COc1cc(-c2cc(O)c(-c3ccc4ccccc4n3)c(=O)[nH]2)cc(OC)c1OC | 6.75% | 14.6% | 1.6% | 11.8% | -27.1% | 23.4% |
| O=C1c2ccccc2N2Oc3ccccc3C12c1ccccc1 (configuration not stated) | -3.45% | -13.2% | -16% | 0.55% | -21.2% | 18.8% |
| CCOC(=O)C1SCSCC1=O (configuration not stated) | -1.1% | -1.7% | -5.55% | -30.2% | -20.6% | 6% |
| Cc1cn(C2CC(N(C)O)C(CO)O2)c(=O)[nH]c1=O (configuration not stated) | -16.8% | -27% | -8.15% | -34.7% | -12.3% | -58.9% |
| CCCCC1CC(c2ccc(Cl)cc2)=NO1 (configuration not stated) | 26.9% | -7% | 16.6% | -1.55% | 3.75% | 20.2% |
| c1ccc(N=C2CCCCCC2)cc1 | -1.85% | 14.2% | -5.8% | 7.15% | -9.25% | -6.7% |
| CC(C)=CCc1c(O)ccc(C(=O)[C@H]2C(c3ccc(O)cc3O)CC(C)=C[C@@H]2c2c(O)cc(O)c3c(=O)c(CC=C(C)C)c(-c4ccc(O)cc4O)oc23)c1O (some centres not stated) | 88.4% (active) | 90% (active) | 92% (active) | 89% (active) | 90.2% (active) | 89.8% (active) |
| FC(F)Cc1ccccc1 | 3.55% | -0.75% | 11.1% | -7.15% | -1.5% | -6.6% |
| Cc1cc(C)cc(N)c1 | 1.7% | -29.9% | -5.1% | -8.85% | -5.25% | -10% |
| O=S(=O)(N=S(c1ccccc1)c1ccccc1)c1ccccc1 | -67% | -66.2% | -63.1% | -20.9% | -59.6% | -51.2% |
| [B]C(=O)NC(CC(C)C)C(=O)NCC(=O)NC1c2ccsc2C(=O)C1O (configuration not stated) (tested in a mixture with another compound) | -23.5% | 3.95% | -23.8% | -8.45% | 0% | 2.05% |
| NCCC(=O)O | 5.95% | 14.9% | -8.25% | 12.1% | -13.8% | 16.9% |
